Test results reported in PubChem BioAssay AID1224921 (Broad Institute, 2016).
In all, about 1,400 compounds went through this assay and about 350 (25%) were called active. Roughly 2% stayed inconclusive and do not appear here. No rule for the calls is given here. Not all results are given here. Measured potencies and affinities stand elsewhere.

Experiment: C. difficile growth inhibition, confirmation, 4-point retest (AID 1224921);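 also: plate controls were DMSO wells for no effect and levofloxacin 16 µg/mL wells for full effect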
Conditions: Clostridioides difficile clinical isolate growth, OD600, 24 h, stronger effect = lower value; at 30 µM unless noted

Max activity, inactive:
CO[C@H]1CN(C)C(=O)c2ccc(NC(=O)C3CC3)cc2OC[C@@H](C)N(Cc2cccc(F)c2)C[C@H]1C 15.9%
CO[C@H]1CN(C)C(=O)c2ccc(NC(=O)c3ccc(F)cc3)cc2OC[C@@H](C)N(C(=O)CN(C)C)C[C@@H]1C -6.76% [at 0.5 µM]
C[C@H]1CN([C@@H](C)CO)S(=O)(=O)c2ccc(C#CC3CC3)cc2O[C@@H]1CN(C)Cc1cccnc1 36.4%
COc1ccccc1C#Cc1ccc2c(c1)O[C@@H](CN(C)Cc1ccncc1)[C@H](C)CN([C@H](C)CO)S2(=O)=O 34.5%
CO[C@@H]1CN(C)C(=O)c2cc(NC(C)=O)ccc2OC[C@@H](C)N(CCc2ccccc2)C[C@@H]1C 18.4%
CO[C@@H]1CN(C)C(=O)c2ccc(NC(=O)c3nc4ccccc4s3)cc2OC[C@H](C)N(Cc2ccncc2)C[C@H]1C 21.3%
COc1ccc(NC(=O)Nc2ccc3c(c2)[C@H]2C[C@H](CC(=O)N4CCc5ccccc5C4)O[C@@H](CO)[C@H]2O3)cc1 -11.6% [at 0.5 µM]
CCCC(=O)Nc1ccc2c(c1)OC[C@@H](C)N(C(=O)Cc1cccnc1)C[C@@H](C)[C@H](OC)CN(C)C2=O -13.6% [at 1.95 µM]
COCC(=O)N(C)C[C@@H]1Oc2cc(C#Cc3ccccc3)ccc2S(=O)(=O)N([C@@H](C)CO)C[C@@H]1C 7.66%
CO[C@@H]1CN(C)C(=O)c2ccc(NC(=O)c3nc4ccccc4s3)cc2OC[C@@H](C)N(Cc2cccnc2)C[C@@H]1C 29.5%
CO[C@H]1CN(C)C(=O)c2cc(NC(=O)c3ccccc3)ccc2OC[C@@H](C)N(C)C[C@H]1C 10.4%
Cc1ccc(S(=O)(=O)N2C[C@@H](O)COC[C@@H]3O[C@@H](CC(=O)NCC4CCCCC4)CC[C@H]32)cc1 22.7% [at 8 µM]
COc1ccc(S(=O)(=O)N2C[C@@H](O)COC[C@H]3O[C@H](CC(=O)NCc4ccc(Cl)c(Cl)c4)CC[C@@H]32)cc1 33.9% [at 0.5 µM]
Cc1ccc(S(=O)(=O)N2C[C@H](O)COC[C@H]3O[C@H](CC(=O)NCc4ccc(Cl)c(Cl)c4)CC[C@@H]32)cc1 26.4% [at 8 µM]
C[C@H](CO)N1C[C@H](C)[C@H](CN(C)Cc2cccnc2)Oc2cc(C#CC3CCCCC3)ccc2S1(=O)=O 30.4%
C[C@@H]1CN([C@@H](C)CO)C(=O)Cc2cc(N(C)C)ccc2O[C@@H]1CN(C)Cc1ccc(-c2ccccc2)cc1 57.8%
C[C@@H]1CN([C@H](C)CO)C(=O)c2cc(-c3ccccc3)cnc2O[C@@H]1CN(C)Cc1ccccn1 -13.1% [at 1.95 µM]
O=C(C[C@@H]1C[C@@H]2c3cc(NC(=O)Nc4ccc(C(F)(F)F)cc4)ccc3O[C@@H]2[C@H](CO)O1)NCc1ccc2c(c1)OCO2 9.21% [at 1.95 µM]
CC(C)NC(=O)N[C@H]1CC[C@H](CC(=O)NCCCN(C)C)O[C@H]1CO -16.5% [at 1.95 µM]
C[C@@H]1CN([C@H](C)CO)C(=O)c2c(c3ccccc3n2C)-c2ccccc2CO[C@@H]1CN(C)S(=O)(=O)c1cccc(F)c1 42% [at 35 µM]
